# System: Trypanosoma cruzi
# Assay: Trypanosoma cruzi phosphomannomutase and mannose-1-phosphate guanylyltransferase assay
# Type: functional
# Design: scale not given: direction of the effect not stated beside the values
# Conditions: 10 µM
row,SMILES,Percent Effect [%]
1,Cn1c(NCC(O)c2ccc(F)cc2F)c(C#N)c(=O)n(C)c1=O (stereo not given),1.6
2,CC(CNC(=O)N1CCSCC1)Cc1cccs1 (stereo not given),-0.195
3,NC(=O)COc1cccc(C(=O)N2CCCC(n3ccnc3)C2)c1 (stereo not given),6.41
4,CCC(O)CNC(=O)c1coc(COc2ccc3sc(C)nc3c2)n1 (stereo not given),-0.392
5,CCNC(=O)N1CCC2(C1)c1ccccc1S(=O)(=O)N2CCC(C)C (stereo not given),5.99
6,Cc1ccc(C(CNCc2cnn(C(C)C)c2)N2CCOCC2)s1 (stereo not given),-0.391
7,COc1cccc(C(=O)Nc2cc(CC(C)C)nn2C)c1,6.74
8,Cc1cc(F)ccc1CN1CCCC2(C1)OCCO2,0.391
9,CCN(Cc1ccco1)C(=O)Nc1cc(C(F)(F)F)c[nH]c1=O,-2.71
10,O=C(c1ccccc1OCC1CC1)N1CCCC(n2ccnc2)C1 (stereo not given),3.18
11,Cn1nc(CNC(=O)NCc2ccc(Cl)cc2)c2c1CCOC2,3.45
12,O=C(NCC(Cc1cccc(F)c1)N1CCCC1=O)c1ccccc1 (stereo not given),-5.68
13,CSCC(C)(O)CNC(=O)c1ccc(Br)cc1F (stereo not given),2.25
14,CCN1CCC(c2nc3ccc(NC(C)C)cn3n2)CC1,7.62
15,COc1ccc(Oc2cncc(C3CCCN3C(C)=O)n2)cc1 (stereo not given),-3.56
16,CCn1nc(C)c(CNC(=O)c2cn(CCC3CCCCN3)nn2)c1C (stereo not given),1.27
17,N#Cc1ccc(N2CCN(C(=O)c3cc(C4CC4)[nH]n3)CC2)c(F)c1,5.29
18,CNS(=O)(=O)c1ccc(C(=O)N2CCCC2c2ccccc2)o1 (stereo not given),2.15
19,CC(=O)c1c(F)cccc1N1CCC(CS(N)(=O)=O)CC1,0.595
20,Cc1ccc(CC(=O)NC(C)C(=O)N2CCS(=O)(=O)CC2)cc1 (stereo not given),-2.9
